Hits are enriched below; roughly 22% of the tested compounds scored in any of these assays.
Pf growth 96h: P. falciparum growth inhibition at 96 hours; P. falciparum luciferase reporter growth, 96 h; 320,000 tested, 6.9% active; Potency, µM (series often up to 28.7 µM), inactives show at the top dose activity change, negative = inhibition, actives largely listed as inhibitors; note: potency is the fitted concentration of half-maximal effect; % is set by controls: 0 for no effect and ±100 for the full control effect
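Readout is luminescence from an integrated firefly luciferase in P. falciparum. Red cells, 2% hematocrit and 0.05% parasitemia final, were cultured with compound through two parasite generations (96 hours) at 37 C, 5% CO2.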
LmPK inhibitor: inhibitors of Leishmania mexicana pyruvate kinase | 290,000 tested, 0.37% active | Q27686 | purified LmPK, Kinase-Glo ATP luminescence, 1 h | Potency, µM (doses to about 57.5 µM), for inactives: at the top dose activity change, negative = inhibition, most hits filed as inhibitors; note: potency is the fitted concentration of half-maximal effect; % is set by controls: 0 for no effect and ±100 for the full control effect
Target sequence (Q27686 whole entry, looked up): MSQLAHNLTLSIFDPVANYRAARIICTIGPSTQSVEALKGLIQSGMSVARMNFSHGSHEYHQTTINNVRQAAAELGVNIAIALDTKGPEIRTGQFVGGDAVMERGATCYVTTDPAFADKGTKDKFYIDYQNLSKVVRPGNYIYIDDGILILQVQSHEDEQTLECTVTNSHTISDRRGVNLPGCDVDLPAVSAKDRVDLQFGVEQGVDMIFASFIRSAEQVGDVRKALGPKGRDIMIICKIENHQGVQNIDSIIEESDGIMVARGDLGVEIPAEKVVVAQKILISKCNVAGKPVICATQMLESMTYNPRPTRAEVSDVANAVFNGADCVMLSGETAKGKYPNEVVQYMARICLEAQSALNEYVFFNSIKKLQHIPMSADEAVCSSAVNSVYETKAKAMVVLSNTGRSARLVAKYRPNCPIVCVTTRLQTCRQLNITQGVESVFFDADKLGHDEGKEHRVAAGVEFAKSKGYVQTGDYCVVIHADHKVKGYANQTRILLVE
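Purified LmPK (0.1 nM) converted ADP (0.1 mM) to ATP with PEP (0.5 mM) in imidazole buffer pH 7.2 with KCl and MgCl2, 1 h at room temperature. ATP was read by Kinase-Glo luminescence; data normalized to uninhibited and no-enzyme controls.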
Cycloheximide cs: counter-screen for Shiga toxin inhibitors: cycloheximide protein synthesis inhibition; cell reporter, cycloheximide protein synthesis inhibition counterscreen; max response, %; 300,000 tested, 12% active; AID 2314; in the data active = max response mostly above about 13%, no sharp cut-off; inactive = mostly below about 14%; note: read at 38.3 µM for the half of the compounds with a filed dose; 0% is about no effect
Pf growth 48h: P. falciparum growth inhibition at 48 hours (one generation). P. falciparum luciferase growth in erythrocytes, 48 h. Potency, µM (highest dose often 28.7 µM), without a hit: at the highest dose activity change, negative = inhibition, usual class: inhibitors. 310,000 tested, 5.9% active. AID 504832; note: potency is the fitted concentration of half-maximal effect; % is set by controls: 0 for no effect and ±100 for the full control effect
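Luciferase-expressing parasites in RBCs, 2% Hct / 0.1% parasitemia final; RPMI 1640 + 0.5% Albumax; 37 C, 5% CO2, one generation; luminescence read-out, lower signal = inhibition.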
Shiga inhibitor: Shiga toxin inhibition. Vero cells, Shiga toxin protein synthesis inhibition reporter. inhibition, % at 38.7 µM. 290,000 tested, 9.2% active. AID 2315; in the data active = inhibition mostly above about 28%, no sharp cut-off; inactive = mostly below about 43%; note: 0% is about no effect
Numbers without * were called inactive; i = inactive; u = inconclusive; x = no result given; + = active, no number; [ ] = remark or other dose. Unless noted, calls come from the whole dose curve; as a rule, active = well fitted inhibition curve with a large enough effect; inconclusive = small, poorly fitted or top-dose-only effect, or another doubt; inactive = no such curve, though single readings can be large or run the other way.

SMILES | Pf growth 96h | LmPK inhibitor | Cycloheximide cs | Pf growth 48h | Shiga inhibitor
O=C(CSc1ncnc2sc3c(c12)CCCCC3)NCc1ccco1 | x | 5% | 63* | -1% | 103*
Cc1cc(C)n(CCC(=O)N2CCCC(N3CCN(c4cccc(Cl)c4)CC3)C2)n1 (stereo not drawn) | 7% | -8% | 4 | -14% | -30
Cc1cccc(C(=O)Nc2cc(Cl)ccc2-n2cncn2)c1[N+](=O)[O-] | 47% | x | x | 12% | x
O=C(CN1CCCCCCC1)N/N=C/c1ccc([N+](=O)[O-])o1 | 113% | -2% | 5 | u | 2
COc1ccc(/C=C/C(=O)NC(C)(C)C)cc1S(=O)(=O)N1CCOCC1 | -3% | 2% | 0 | 7% | -10
CCC(CC)NC(=O)c1oc2ccccc2c1COc1ccccc1 | 4.1µM* | 2% | 8.4* | 6.6µM* | 25
C=CCOc1c(Br)cc(CNCCCN2CCOCC2)cc1OC | -17% | -2% | -2 | u | -15
CCn1ccnc1CNC(=O)CC1C(=O)NCCN1CC(c1ccccc1)c1ccccc1 (stereo not drawn) | u | 6% | 0 | -4% | 1
CC(/C=N/Nc1nc2ccccc2[nH]1)=C\c1ccccc1 | u | -5% | 23* | u | 13
CCCOc1ccc(CSc2nc3ccccc3[nH]2)cc1 | 103% | u | 49* | 94% | 84*
COc1ccc(-c2cc(C(F)F)n3ncc(C(=O)N4CCN5CCCC5C4)c3n2)cc1 (stereo not drawn) | 9.3µM* | 1% | -3 | u | 14
Cc1ccccc1OCC(=O)OCC(=O)NC1CC1 | -25% | x | x | -24% | x
CCCCCCOC(=O)C[N+](C)(C)CCOC1CC2CCC1(C)C2(C)C (stereo not drawn) | 0.74µM* | -6% | 19* | 1.7µM* | 17
CSCC(=O)Nc1nc(-c2ccc3c(c2)OCCO3)cs1 | 332% | 9% | 51* | i | 119*
O=C(Nc1ccccc1)c1cc(S(=O)(=O)N2CCSCC2)ccc1Cl | 63% | 1% | 2 | -3% | -11
Nc1nc(Nc2ccc(Cl)cc2)nc(NCCO)c1[N+](=O)[O-] | -19% | 1% | 1 | u | 20
CCN(C(=O)C1CCN(c2nc(-c3ccc(OC)cc3)no2)CC1)c1ccc(OC)cc1 | 2% | -2% | 8 | 9.3µM* | -6
CC1CC(C)CN(S(=O)(=O)c2cc3c4c(c2)CCC(=O)N4CCC3)C1 (stereo not drawn) | -20% | x | x | u | x
c1ccc(-c2nc(-n3ccnc3)nc(-n3ccnc3)n2)cc1 | 2.3µM* | 11% | -1 | 8.3µM* | -16
CC(C)COCc1ccc(O)c2ncccc12 | 8% | 6% | -3 | u | -4
CN1CCN(C(=O)c2cc(-c3ccccc3)on2)CC1 | x | -4% | 38* | 127% | 109*
COc1cccc2oc(-c3ccccc3)cc(=O)c12 | x | x | 29* | x | 33*
CCOC(=O)c1cnc2c(C)cccc2c1NCc1ccco1 | u | 5% | 24* | u | 37*
O=C(Cc1ccc(Cl)cc1)Nc1nc2ccccc2[nH]1 | x | 5% | -1 | 15% | 7
O=C(c1ccco1)N1CCN(C(c2ccccn2)c2nnnn2C2CCCC2)CC1 (stereo not drawn) | 57% | -7% | 37* | 97% | 86*
SMILES | Pf growth 96h | LmPK inhibitor | Cycloheximide cs | Pf growth 48h | Shiga inhibitor
O=C(Nc1ccc(OC(F)(F)F)cc1)c1ccc2nc[nH]c2c1 | 4% | 5% | 33* | 26% | x
CN(C)S(=O)(=O)N1CCC(Oc2ccc(C(=O)NCC(C)(C)CO)cc2)CC1 | 1.7µM* | -1% | 11 | -17% | 6
O=C(Nc1ccccc1)c1cccc(-c2nnc(-c3ccccc3)o2)c1 | 6% | 1% | 17* | 55% | -4
Cc1ccc(NC(=O)C2CCN(S(=O)(=O)c3c(C)noc3/C=C/c3ccco3)CC2)nc1 | u | 2% | 1 | -11% | -7
CN(C)c1nc(-c2ccccn2)nnc1-c1ccccc1 | 2.1µM* | -14% | 2 | x | -28
CCCOc1cccc(C2C(C(=O)c3ccco3)=C(O)C(=O)N2c2nnc(C)s2)c1 (stereo not drawn) | -2% | 8% | -5 | 10% | -11
CCCNC(=O)COC(=O)/C=C/c1ccc2c(c1)OCO2 | 0% | -4% | 4 | 15% | 39
